“And” between values parts separate entries of the source, which are not always exact repeats. Identical values can stand only once. Hit rate of the full screen: of about 5,500 compounds, about 2,000 (36%) were called active. Another 18% or so got no clear call; they are omitted. Cut-off read from the data, not from the text of the source: active = normalized growth mostly below about 0.91 (no sharp cut-off); inconclusive = no clear call, values can overlap the other calls; inactive = mostly above about 0.92. The list shows a part of the results.
Experiment: chemical genetic growth profiling, strain panel (AID 1159580);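 note: tested at 20 µM; growth read once vehicle control cultures reached saturation at 30 °C; 1 = growth at the plate median or of vehicle wells; lower values mean less growth of the strain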
Conditions: growth OD

Measured: normalized growth

O=C(CCCN1CCC2(CC1)C(=O)NCN2c1ccccc1)c1ccc(F)cc1
inactive: S. cerevisiae deletion strains, locus YKL009W, strain mrt4, stronger effect = lower value 0.977 | S. cerevisiae deletion strains, locus YKL068W, stronger effect = lower value 0.99 | S. cerevisiae deletion strains, locus YKL085W, strain MDH1 (second series), stronger effect = lower value 0.986 | S. cerevisiae deletion strains, locus YKL085W, strain MDH1, stronger effect = lower value 0.986 | S. cerevisiae deletion strains, locus YKL160W, strain elf1, stronger effect = lower value 0.946 | S. cerevisiae deletion strains, locus YKL190W, strain CNB1, stronger effect = lower value 0.99 | S. cerevisiae deletion strains, locus YKR001C, strain vps1, stronger effect = lower value 0.999 | S. cerevisiae deletion strains, locus YKR026C, strain gcn3, stronger effect = lower value 0.985 | S. cerevisiae deletion strains, locus YKR091W, strain srl3, stronger effect = lower value 0.97 | S. cerevisiae deletion strains, locus YLL001W, strain dnm1, stronger effect = lower value 1.01 | S. cerevisiae deletion strains, locus YLL026W, stronger effect = lower value 0.978 | S. cerevisiae deletion strains, locus YLL041C, strain sdh2, stronger effect = lower value 0.988 | S. cerevisiae deletion strains, locus YLR027C, strain aat2, stronger effect = lower value 0.99 | S. cerevisiae deletion strains, locus YLR039C, strain RIC1, stronger effect = lower value 0.995 | S. cerevisiae deletion strains, locus YLR058C, strain SHM2, stronger effect = lower value 0.975 | S. cerevisiae deletion strains, locus YLR102C, strain apc9, stronger effect = lower value 0.995 | S. cerevisiae deletion strains, locus YLR113W, strain HOG1, stronger effect = lower value 1.01 | S. cerevisiae deletion strains, locus YLR221C, strain rsa3, stronger effect = lower value 1.02 | S. cerevisiae deletion strains, locus YLR258W, strain gsy2, stronger effect = lower value 0.986 | S. cerevisiae deletion strains, locus YLR262C, strain YPT6 (second series), stronger effect = lower value 0.995 | S. cerevisiae deletion strains, locus YLR262C, strain YPT6, stronger effect = lower value 0.955 | S. cerevisiae deletion strains, locus YLR268W, strain sec22, stronger effect = lower value 0.93 | S. cerevisiae deletion strains, locus YLR320W, strain mms22, stronger effect = lower value 0.993 | S. cerevisiae deletion strains, locus YLR330W, strain CHS5, stronger effect = lower value 1 | S. cerevisiae deletion strains, locus YLR342W, strain FKS1 (second series), stronger effect = lower value 1.04 | S. cerevisiae deletion strains, locus YLR342W, strain FKS1, stronger effect = lower value 0.972 | S. cerevisiae deletion strains, locus YLR357W, strain rsc2, stronger effect = lower value 0.953 | S. cerevisiae deletion strains, locus YLR370C, strain arc18, stronger effect = lower value 0.98 | S. cerevisiae deletion strains, locus YLR371W, strain rom2, stronger effect = lower value 0.991 | S. cerevisiae deletion strains, locus YLR384C, strain iki3, stronger effect = lower value 0.982 | S. cerevisiae deletion strains, locus YLR418C, strain cdc73, stronger effect = lower value 0.976 | S. cerevisiae deletion strains, locus YML016C, strain PPZ1, stronger effect = lower value 0.995 | S. cerevisiae deletion strains, locus YML032C, strain rad52, stronger effect = lower value 0.991 | S. cerevisiae deletion strains, locus YML120C, strain ndi1, stronger effect = lower value 0.984 | S. cerevisiae deletion strains, locus YML124C, strain tub3, stronger effect = lower value 0.989 | S. cerevisiae deletion strains, locus YMR058W, strain fet3, stronger effect = lower value 0.987 | S. cerevisiae deletion strains, locus YMR078C, strain ctf18, stronger effect = lower value 0.985 | S. cerevisiae deletion strains, locus YMR125W, strain sto1, stronger effect = lower value 1 | S. cerevisiae deletion strains, locus YMR129W, stronger effect = lower value 0.965 | S. cerevisiae deletion strains, locus YMR205C, strain PFK2, stronger effect = lower value 1.05 | S. cerevisiae deletion strains, locus YMR223W, strain ubp8, stronger effect = lower value 0.992 | S. cerevisiae deletion strains, locus YMR231W, strain pep5, stronger effect = lower value 0.988 | S. cerevisiae deletion strains, locus YMR307W, strain GAS1, stronger effect = lower value 1.08 and 1.02 | S. cerevisiae deletion strains, locus YNL067W, strain RPL9B, stronger effect = lower value 0.985 | S. cerevisiae deletion strains, locus YNL071W, strain lat1, stronger effect = lower value 0.995 | S. cerevisiae deletion strains, locus YNL128W, strain TEP1, stronger effect = lower value 0.989 | S. cerevisiae deletion strains, locus YNL153C, strain GIM3, stronger effect = lower value 0.969 | S. cerevisiae deletion strains, locus YNL175C, strain NOP13, stronger effect = lower value 1.01 | S. cerevisiae deletion strains, locus YNL183C, strain NPR1, stronger effect = lower value 0.934 | S. cerevisiae deletion strains, locus YNL197C, strain WHI3, stronger effect = lower value 1.01 | S. cerevisiae deletion strains, locus YNL209W, strain ssb2, stronger effect = lower value 0.998 | S. cerevisiae deletion strains, locus YNL224C, strain SQS1, stronger effect = lower value 1.01 | S. cerevisiae deletion strains, locus YNL233W, strain BNI4, stronger effect = lower value 0.994 | S. cerevisiae deletion strains, locus YNL248C, strain rpa49, stronger effect = lower value 0.928 | S. cerevisiae deletion strains, locus YNL250W, strain rad50, stronger effect = lower value 0.972 | S. cerevisiae deletion strains, locus YNL271C, strain bni1, stronger effect = lower value 1 | S. cerevisiae deletion strains, locus YNL298W, strain CLA4, stronger effect = lower value 0.999 | S. cerevisiae deletion strains, locus YNL307C, strain MCK1, stronger effect = lower value 0.989 | S. cerevisiae deletion strains, locus YNL322C, strain KRE1 (second series), stronger effect = lower value 0.968 | S. cerevisiae deletion strains, locus YNL322C, strain KRE1, stronger effect = lower value 0.999 | S. cerevisiae deletion strains, locus YNR049C, strain mso1, stronger effect = lower value 0.955 | S. cerevisiae deletion strains, locus YNR052C, strain pop2, stronger effect = lower value 0.999 | S. cerevisiae deletion strains, locus YOL006C, strain TOP1, stronger effect = lower value 0.903 | S. cerevisiae deletion strains, locus YOL012C, strain htz1 1.37 | S. cerevisiae deletion strains, locus YOL147C, strain pex11, stronger effect = lower value 0.999 | S. cerevisiae deletion strains, locus YOR001W, strain rrp6, stronger effect = lower value 0.984 | S. cerevisiae deletion strains, locus YOR061W, strain CKA2, stronger effect = lower value 0.964 | S. cerevisiae deletion strains, locus YOR069W, strain VPS5, stronger effect = lower value 0.999 | S. cerevisiae deletion strains, locus YOR070C, strain gyp1, stronger effect = lower value 0.986 | S. cerevisiae deletion strains, locus YOR080W, strain dia2, stronger effect = lower value 0.96 | S. cerevisiae deletion strains, locus YOR083W, strain WHI5 (second series), stronger effect = lower value 1.03 | S. cerevisiae deletion strains, locus YOR106W, strain vam3, stronger effect = lower value 0.959 | S. cerevisiae deletion strains, locus YOR136W, strain idh2, stronger effect = lower value 0.98 | S. cerevisiae deletion strains, locus YOR144C, strain elg1, stronger effect = lower value 0.994 | S. cerevisiae deletion strains, locus YOR184W, strain ser1, stronger effect = lower value 0.983 | S. cerevisiae deletion strains, locus YOR231W, strain MKK1, stronger effect = lower value 1 | S. cerevisiae deletion strains, locus YOR265W, strain rbl2, stronger effect = lower value 0.956 | S. cerevisiae deletion strains, locus YOR270C, strain vph1, stronger effect = lower value 0.972 | S. cerevisiae deletion strains, locus YOR290C, strain snf2, stronger effect = lower value 0.944 | S. cerevisiae deletion strains, locus YOR316C, strain cot1, stronger effect = lower value 0.986 | S. cerevisiae deletion strains, locus YPL051W, strain arl3, stronger effect = lower value 0.974 | S. cerevisiae deletion strains, locus YPL055C, strain LGE1, stronger effect = lower value 0.909 and 0.983 | S. cerevisiae deletion strains, locus YPL078C, strain atp4, stronger effect = lower value 0.964 | S. cerevisiae deletion strains, locus YPL106C, strain sse1, stronger effect = lower value 0.965 | S. cerevisiae deletion strains, locus YPL240C, strain hsp82, stronger effect = lower value 0.99 | S. cerevisiae deletion strains, locus YPL241C, strain CIN2, stronger effect = lower value 1.01 | S. cerevisiae deletion strains, locus YPL256C, strain CLN2, stronger effect = lower value 1.02 | S. cerevisiae deletion strains, locus YPR119W, strain clb2, stronger effect = lower value 0.987 | S. cerevisiae deletion strains, locus YPR141C, strain kar3, stronger effect = lower value 1 | S. cerevisiae deletion strains, locus YPR163C, strain tif3, stronger effect = lower value 1 | S. cerevisiae deletion strains, locus YPR167C, strain met16, stronger effect = lower value 0.999 | S. cerevisiae deletion strains, strain wtn01, stronger effect = lower value 0.987 | S. cerevisiae strains, strain wild type, stronger effect = lower value 0.99
active: S. cerevisiae deletion strains, locus YOR083W, strain WHI5, stronger effect = lower value 0.879
